In PubChem BioAssay AID1942 (Johns Hopkins Ion Channel Center, 2009):
Screen size: about 2,400 compounds; about 580 (24%) were called active. A selection follows. A number with no mark means an inactive call.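 Rule for the calls: active = activity change at or above the mean plus 3 SD of buffer wells without dofetilide, per plate; inactive = the rest.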

What follows are compounds tested against Potassium voltage-gated channel subfamily KQT member 2 (Rattus norvegicus) (UniProt O88943) (assay: rat KCNQ2 channel activation by compounds alone, confirmation, counter-screen for hERG block protector project, cell-based, CHO, FluxOR thallium flux (AID 1942;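 note: normalized value minus buffer-control mean plus three SD of buffer wells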)). Details: CHO-KCNQ2 cells, FluxOR thallium flux fluorescence; at 10 µM; active compounds read high.
Sequence of Potassium voltage-gated channel subfamily KQT member 2 (Rattus norvegicus) (O88943 whole entry, looked up): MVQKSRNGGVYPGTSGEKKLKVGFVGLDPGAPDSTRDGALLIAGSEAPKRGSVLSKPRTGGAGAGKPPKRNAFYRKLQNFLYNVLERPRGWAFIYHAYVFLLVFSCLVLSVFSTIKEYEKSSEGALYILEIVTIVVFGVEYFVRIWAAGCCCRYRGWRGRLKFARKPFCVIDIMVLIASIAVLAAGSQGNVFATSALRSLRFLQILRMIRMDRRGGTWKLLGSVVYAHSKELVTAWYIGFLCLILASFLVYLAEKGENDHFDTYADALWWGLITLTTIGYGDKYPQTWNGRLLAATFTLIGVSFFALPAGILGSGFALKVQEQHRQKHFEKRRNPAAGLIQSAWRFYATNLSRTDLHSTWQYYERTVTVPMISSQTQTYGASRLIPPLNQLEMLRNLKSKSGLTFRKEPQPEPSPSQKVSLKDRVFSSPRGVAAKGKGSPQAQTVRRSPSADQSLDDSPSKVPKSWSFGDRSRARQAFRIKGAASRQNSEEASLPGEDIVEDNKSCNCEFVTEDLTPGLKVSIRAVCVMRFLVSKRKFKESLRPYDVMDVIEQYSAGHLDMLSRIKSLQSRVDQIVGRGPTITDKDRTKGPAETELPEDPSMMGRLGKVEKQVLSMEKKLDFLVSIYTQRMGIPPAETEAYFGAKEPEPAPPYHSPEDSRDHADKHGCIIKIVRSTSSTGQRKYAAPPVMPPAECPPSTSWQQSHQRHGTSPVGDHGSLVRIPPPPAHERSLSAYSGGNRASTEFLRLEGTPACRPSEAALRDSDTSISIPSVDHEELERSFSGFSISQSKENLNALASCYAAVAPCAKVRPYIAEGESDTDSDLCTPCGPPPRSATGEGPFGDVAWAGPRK
With `CCC(=O)NC(=S)NNC(=O)c1ccccc1[N+](=O)[O-]` the activity change, less the hit threshold was -19.6%. Compound `O=C(COc1ccc(Cl)cc1Cl)Nc1cccnc1` has an activity change, less the hit threshold of -20.4%. Compound `O=C(c1cccs1)N1CCN(C23CC4CC(CC(C4)C2)C3)CC1` has an activity change, less the hit threshold of -10.7%. With `C=CCN(CC=C)C(=S)NC(=O)Cc1cccc2ccccc12` the activity change, less the hit threshold was 3.6% (active). With `Nc1nc2n(n1)C(=O)CC(c1ccc(Cl)cc1)N2` (stereo not given) the activity change, less the hit threshold was -10.5%. `COc1ccc(-c2cc(=O)oc3cc(OCC(C)=O)ccc23)cc1` showed an activity change, less the hit threshold of -20.9%. Work on `O=[N+]([O-])c1cccnc1Sc1n[nH]c(-c2ccc(Cl)cc2)n1` yielded an activity change, less the hit threshold of -16.6%. `COc1ccc(C(=O)O/N=C(\N)c2ccccn2)cc1[N+](=O)[O-]` was tested, and the activity change, less the hit threshold was -10.2%. For `CC(=O)c1ccc(N2CCN(C(=O)Cc3ccccc3)CC2)c(F)c1`, the activity change, less the hit threshold was -28%. `CCCc1nnc(NC(=O)CN2CCOCC2)s1` showed an activity change, less the hit threshold of -18.7%. Compound `COc1ccc(-c2c(C#N)c(SCC(=O)c3cc4ccccc4oc3=O)nc(C)c2C(=O)Nc2ccccc2)cc1` has an activity change, less the hit threshold of -11.8%. `Nc1nc2c(s1)CCCCCCCCCC2` gave an activity change, less the hit threshold of -3%. `COc1ccc(NC(=S)NC(NC(=O)c2cccc3ccccc23)C(Cl)(Cl)Cl)c([N+](=O)[O-])c1` (stereo not given) gave an activity change, less the hit threshold of -21.8%. In the case of `COC(=O)C1=C(C)NC2=C(C(=O)CCC2)C1c1ccc(-c2ccsc2C(=O)OC)o1` (stereo not given), the activity change, less the hit threshold is reported as 53.7% (active). `COc1ccc(C(=O)N2CCN(Cc3ccc4c(c3)OCO4)CC2)cc1[N+](=O)[O-]` was tested, and the activity change, less the hit threshold was -19.3%. Work on `COc1cccc(C(=O)NC(=S)Nn2cnnc2)c1OC` yielded an activity change, less the hit threshold of -19.6%. `C/C(N)=C(/C#N)C(=O)COC(=O)C1CCC(C(C)(C)C)CC1` (stereo not given) gave an activity change, less the hit threshold of -10%. In the case of `CC(=O)Nc1ccccc1C(=O)C(=O)Nc1ccccc1`, the activity change, less the hit threshold is reported as -23.5%. Compound `CC1CCN(c2ccccc2NC(=S)NC(=O)c2ccco2)CC1` has an activity change, less the hit threshold of -14.3%. `Cc1nc2ccc(C(=O)O)cc2[nH]1` was tested, and the activity change, less the hit threshold was -10.4%. For `CCSC(=S)c1c(C)[nH]n(-c2ccccc2)c1=O`, the activity change, less the hit threshold was -4.2%. `Oc1c(Cl)cc(Cl)cc1/C=N/c1nccs1` was tested, and the activity change, less the hit threshold was 32.3% (active). With `COc1cc(C(=O)NCCNc2nc3cc(C)ccc3cc2C#N)cc(OC)c1OC` the activity change, less the hit threshold was -18.4%. `CC(C)OC(=O)CSc1nnc(C2CCCCC2)n1N` gave an activity change, less the hit threshold of -21.8%. `Cc1cc(C)n2nc(SCC(=O)NC3CCCCC3C)nc2n1` (stereo not given) was tested, and the activity change, less the hit threshold was -30.3%. With `O=C(NC(=S)N1CCc2ccccc21)c1ccc(Br)o1` the activity change, less the hit threshold was 19.1% (active). `Cc1ccc(NC(=O)CN2C(=O)S/C(=C/c3ccc(-c4cc(C(=O)O)ccc4C)o3)C2=O)cc1C` gave an activity change, less the hit threshold of -24.7%. `Cc1ccc(NS(=O)(=O)c2cn(C)c(=O)n(C)c2=O)c(C)c1` showed an activity change, less the hit threshold of -0.5%. `S=c1[nH]cnc2scc(-c3ccc(Cl)cc3)c12` was tested, and the activity change, less the hit threshold was 18.2% (active). In the case of `CCC1CCCCN1C(=S)NC(=O)c1cccc([N+](=O)[O-])c1` (stereo not given), the activity change, less the hit threshold is reported as 24% (active). In the case of `CC(Oc1ccc(Br)cc1)c1nc2c3ccccc3nc(=S)n2[nH]1` (stereo not given), the activity change, less the hit threshold is reported as 14.3% (active). With `S=c1nc(C2CCCCC2)[nH]c2ccccc12` the activity change, less the hit threshold was 4.1% (active). Work on `CSc1ccc(C2NN=C(c3ccccc3)S2)cc1` (stereo not given) yielded an activity change, less the hit threshold of -15.8%. `O=[N+]([O-])c1ccc(CSc2nnc(SCc3ccc(Cl)cc3)s2)cc1` showed an activity change, less the hit threshold of -10.9%. With `O=C(CCc1nc(-c2ccccc2)no1)N1CCCC1` the activity change, less the hit threshold was -20.7%. `Cc1cc(C(=O)NNC(=O)c2cccs2)nn1C(C)(C)C` was tested, and the activity change, less the hit threshold was -14.9%. `O=C1CC(O)(C(F)(F)F)Oc2c1ccc1ccccc21` (stereo not given) was tested, and the activity change, less the hit threshold was 28.3% (active). `CC1Cc2ccccc2N1C(=S)NC(=O)c1ccco1` (stereo not given) gave an activity change, less the hit threshold of -3.3%. In the case of `O=c1cc(-c2ccccc2)nc2c(-c3ccccc3)c(C(F)(F)F)[nH]n12`, the activity change, less the hit threshold is reported as 59.6% (active). `Cc1nc(NC(=O)c2ccco2)sc1C(=O)O` showed an activity change, less the hit threshold of -11.4%. `COc1cccc(NC(=S)NC(C)c2ccc(OC)c(OC)c2)c1` (stereo not given) gave an activity change, less the hit threshold of -23.4%. Compound `CCC1=C(OC(=O)N(CC)CC)N2C(=O)OC(=NCC3CC3)[C@]2(C)[C@H]2C1=CC[C@H]1C(=O)N(C)C(=O)[C@H]12` has an activity change, less the hit threshold of -15.9%. For `Nc1nc2c(s1)CCc1c-2cnn1-c1ccccc1`, the activity change, less the hit threshold was -29.6%. With `Cc1ccc2nc(NC(=S)NC(=O)c3cccs3)sc2c1` the activity change, less the hit threshold was 5.5% (active). Work on `CNc1nc(N)nc(OC(C(F)(F)F)C(F)(F)F)n1` yielded an activity change, less the hit threshold of -11%. `COC(=O)c1sccc1NC(=O)CSc1ccccc1NS(=O)(=O)c1cc(Cl)ccc1Cl` showed an activity change, less the hit threshold of -17%. `O=C(NC(=S)Nc1ccccc1)c1ccc(Br)o1` was tested, and the activity change, less the hit threshold was 3.3% (active). `CCCNc1c(NS(=O)(=O)c2cccc(C#N)c2)c(=O)oc2ccccc12` showed an activity change, less the hit threshold of -15.8%. In the case of `C=CCn1c(=S)[nH]c2scc(-c3cccs3)c2c1=O`, the activity change, less the hit threshold is reported as 93.7% (active). `Cc1ccsc1/C=C1/SC(=O)N(CC(=O)N2CCCC2)C1=O` showed an activity change, less the hit threshold of -18.9%. In the case of `COc1ccc(S(=O)(=O)Nc2cccc(-n3cnnn3)c2)cc1`, the activity change, less the hit threshold is reported as -11.2%. Compound `COc1ccc(N(C(=O)c2ccco2)S(=O)(=O)c2cccs2)cc1` has an activity change, less the hit threshold of -19.4%. Compound `COc1cc(/C=N/Nc2nc(N3CCCC3)nc(N3CCCC3)n2)ccc1OCc1ccccc1F` has an activity change, less the hit threshold of -23.8%. For `Cc1nn(C)c(C(=O)NC(=S)Nc2ccc([N+](=O)[O-])cc2)c1Cl`, the activity change, less the hit threshold was 7.5% (active). `N#Cc1ccccc1OCCN1C(=O)c2ccccc2C1=O` was tested, and the activity change, less the hit threshold was -7.5%. `Cc1cccc(NC(=S)N/N=C2\CC(C)(C)Oc3ccc(O)cc32)c1` gave an activity change, less the hit threshold of -9.9%. Work on `CCCOc1ccc(C(=O)NNC(=S)NC(=O)c2ccco2)cc1` yielded an activity change, less the hit threshold of -27.6%. In the case of `Brc1ccc(-c2noc(CCc3ccccc3)n2)cc1`, the activity change, less the hit threshold is reported as -24.9%. Work on `COc1ccc(-c2cc(C(F)(F)F)nc(N3CCCCC3)n2)cc1OC` yielded an activity change, less the hit threshold of -16.3%. `Cc1ccccc1NC(=O)CSc1ccsc1[N+](=O)[O-]` showed an activity change, less the hit threshold of -24.3%. Work on `COc1ccc(Cl)cc1C(=O)Nc1cccnc1Cl` yielded an activity change, less the hit threshold of -15.9%. With `S=c1nc(-c2ccccc2)[nH]n1-c1ccccc1` the activity change, less the hit threshold was 51.8% (active). `CC(C)(C)c1ccc(C(=O)CC(=O)c2cc(Cl)ccc2O)cc1` was tested, and the activity change, less the hit threshold was -11.6%. Compound `CCCCCCCC/C=C\CCCCCCCC(=O)O` has an activity change, less the hit threshold of -1%. `O=C(NC1CCN(c2ncccn2)CC1)c1c(F)cccc1F` showed an activity change, less the hit threshold of -9.6%. `CC(=O)CSc1ncnc2sc3c(c12)CCC(C)C3` (stereo not given) was tested, and the activity change, less the hit threshold was 89.9% (active). Work on `Cn1cc([N+](=O)[O-])c(C(=O)NCc2cc3cc(Cl)ccc3[nH]2)n1` yielded an activity change, less the hit threshold of -13.6%. `O=C(NNC(=S)Nc1ccccc1)c1cccc(S(=O)(=O)N2CCOCC2)c1` gave an activity change, less the hit threshold of -7.9%. With `CC(=O)Nc1ccc2nc(NC(=O)c3ccc([N+](=O)[O-])o3)sc2c1` the activity change, less the hit threshold was -16.8%. With `CSC(=S)N/N=C/c1ccccc1` the activity change, less the hit threshold was 48% (active). `COc1ccc(Cn2c(O)cc(=O)[nH]c2=O)cc1` was tested, and the activity change, less the hit threshold was -20.5%. `CC(=O)NC(CSC(CC(=O)c1ccco1)c1ccc(C)cc1)C(=O)O` (stereo not given) showed an activity change, less the hit threshold of -4.9%. In the case of `CC(/C=C1\N=C(SCc2ccccc2Cl)SC1=O)=C\c1ccccc1`, the activity change, less the hit threshold is reported as -10.1%. With `Fc1cccc2sc(Nc3nnc(-c4ccco4)o3)nc12` the activity change, less the hit threshold was 25.3% (active). `CC(C)NC(=S)N/N=C/c1ccc(C(C)(C)C)cc1` showed an activity change, less the hit threshold of -8.8%. `S=c1nc(SCc2ccccc2)[nH]c2ccccc12` was tested, and the activity change, less the hit threshold was 73.5% (active). In the case of `CCCn1c(SCC(=O)N2CCN(C(C)=O)CC2)nc2sc3c(c2c1=O)CCC3`, the activity change, less the hit threshold is reported as 29.6% (active). For `C/C(=N\Nc1cc(N2CCOCC2)ncn1)c1cccc([N+](=O)[O-])c1`, the activity change, less the hit threshold was -15.9%. Compound `CCc1cccc(C)c1NC(=O)Cc1ccsc1` has an activity change, less the hit threshold of -12.4%. `CCOc1cc(NC(=S)N2CCC(C(N)=O)CC2)c(C(=O)OC)cc1OCC` showed an activity change, less the hit threshold of -11.5%. In the case of `COc1ccc2nc(/N=C/c3c(C)[nH]n(-c4ccc(C)cc4)c3=O)sc2c1`, the activity change, less the hit threshold is reported as 103% (active). For `CN(C)Cc1c(C(=O)N/N=C/c2ccccc2OCc2c(F)cccc2Cl)nnn1-c1nonc1N`, the activity change, less the hit threshold was -28.3%. With `CCOc1ccc(C(=O)N(CN2CCCC2=O)c2ccc(C)cc2)cc1` the activity change, less the hit threshold was 21.8% (active). With `C/C(Cl)=C\Cn1c(O)c(N=NC(N)=S)c2cc(Br)ccc21` the activity change, less the hit threshold was 16.1% (active). `COc1cc(/C=C2/C(=O)NN(c3ccccc3)C2=O)cc(Br)c1O` gave an activity change, less the hit threshold of -17.5%. `O=C(Nc1ccccc1C(=O)O)c1ccc(NC(=O)C2CC2)cc1` gave an activity change, less the hit threshold of -20.5%. Work on `CCOC(=O)c1c(C)[nH]c(C)c1S(=O)(=O)N1CCCCC1` yielded an activity change, less the hit threshold of -11%. `Cc1ccc(-c2nc(CS(=O)(=O)CC(=O)NCCN3CCOCC3)c(C)o2)cc1` gave an activity change, less the hit threshold of -12.6%. For `Cc1cccc(N2C(=O)C(O)=C(C(=O)c3cccs3)C2c2cccc(Oc3ccccc3)c2)n1` (stereo not given), the activity change, less the hit threshold was -18.2%. Compound `O=C(NCCc1ccc(F)cc1)c1coc(=O)c(Br)c1` has an activity change, less the hit threshold of -6%. In the case of `COc1cc2c(cc1OC)C(c1ccc([N+](=O)[O-])cc1)N(C(C)=O)CC2` (stereo not given), the activity change, less the hit threshold is reported as -27%. `CCOC(=O)C(=CNc1cc(C)ccn1)C(=O)OCC` was tested, and the activity change, less the hit threshold was -11.3%. For `CC12CCC(C(=O)NCc3ccc4c(c3)OCO4)(CC1=O)C2(C)C` (stereo not given), the activity change, less the hit threshold was -5.5%. In the case of `O=C(O)CCCN1C(=O)C2C3c4ccccc4C(c4ccccc43)[C@@H]2C1=O` (stereo not given in full), the activity change, less the hit threshold is reported as -24.6%. In the case of `Oc1ccc(Cl)cc1C1=NNC(c2cccs2)C1` (stereo not given), the activity change, less the hit threshold is reported as 9.1% (active).
